This passage reports binding signal results from paper PMC11006913.

Substitutions are numbered along the chain they refer to.

What all share (experiment): PBM; 200 nM protein, PBS
What all share (settings): dsDNA, one strand shown

For experiment [1], the target named is HOXC10 (Homo sapiens, UniProt Q9NYD6 254-340).
The target of experiment [2] is VAX1 (Homo sapiens, UniProt Q5SQQ9 86-172).
The target of experiment [3] is VAX1 (Homo sapiens, UniProt Q5SQQ9 86-172, T142I).
In experiment [4] the target is HOXC10 (Homo sapiens, UniProt Q9NYD6 254-340, K271E).
HOXC10 (Homo sapiens, UniProt Q9NYD6 254-340, K271E), sequence (Q9NYD6 254-340 K271E): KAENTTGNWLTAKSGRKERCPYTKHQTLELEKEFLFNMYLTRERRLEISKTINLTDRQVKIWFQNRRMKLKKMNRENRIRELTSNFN
In experiment [5] the target is VAX1 (Homo sapiens, UniProt Q5SQQ9 86-172, K157R).
VAX1 (Homo sapiens, UniProt Q5SQQ9 86-172, K157R), sequence (Q5SQQ9 86-172 K157R): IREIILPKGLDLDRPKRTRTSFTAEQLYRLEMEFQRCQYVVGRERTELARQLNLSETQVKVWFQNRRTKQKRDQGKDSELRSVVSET
In a further experiment the target is HOXA4 (Homo sapiens, UniProt Q00056 201-287, W262F).
HOXA4, sequence (Q00056 201-287 W262F): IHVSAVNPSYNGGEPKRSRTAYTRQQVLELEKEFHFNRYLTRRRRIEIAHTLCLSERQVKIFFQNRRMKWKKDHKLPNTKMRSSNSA
In experiment [6] the target is ALX4 (Homo sapiens, UniProt Q9H161 200-286).
ALX4 (Homo sapiens, UniProt Q9H161 200-286), sequence (Q9H161 200-286): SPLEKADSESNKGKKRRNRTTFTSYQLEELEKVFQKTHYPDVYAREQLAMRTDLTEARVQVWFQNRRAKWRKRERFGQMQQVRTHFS
Experiment [7] concerns the target T1, PAX4 (Homo sapiens, UniProt O43316 9-242, R200K).
T1 sequence: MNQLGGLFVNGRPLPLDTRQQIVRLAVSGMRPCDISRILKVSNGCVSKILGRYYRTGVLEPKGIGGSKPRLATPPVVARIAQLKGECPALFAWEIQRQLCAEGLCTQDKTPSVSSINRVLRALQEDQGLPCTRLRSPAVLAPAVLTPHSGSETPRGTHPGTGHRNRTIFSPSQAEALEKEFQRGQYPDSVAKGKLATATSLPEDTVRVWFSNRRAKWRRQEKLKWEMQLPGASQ

Experiment [8] deals with T2, PAX4 (Homo sapiens, UniProt O43316 9-242).
T2 sequence: T1 sequence with K192R

Experiment [9] deals with ALX4 (Homo sapiens, UniProt Q9H161 200-286, Q225E).
ALX4 (Homo sapiens, UniProt Q9H161 200-286, Q225E), sequence (Q9H161 200-286 Q225E): as the sequence (Q9H161 200-286) above, with Q26E counted along it
Experiment [10] concerns the target T3, NKX2-6 (Homo sapiens, UniProt A6NCS4 118-204).
T3 sequence: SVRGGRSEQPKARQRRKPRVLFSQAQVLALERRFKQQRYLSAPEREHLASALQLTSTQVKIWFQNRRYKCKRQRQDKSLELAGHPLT

The target in experiment [11] is T4, PAX4 (Homo sapiens, UniProt O43316 9-242, R200Q).
T4 sequence: T1 sequence with K192Q

The target in experiment [12] is T5, PAX4 (Homo sapiens, UniProt O43316 9-242, F177V).
T5 sequence: T1 sequence with F169V, K192R

In experiment [13] the target is T6, PAX4 (Homo sapiens, UniProt O43316 9-242, F177Y).
T6 sequence: T1 sequence with F169Y, K192R

Experiment [14] concerns the target T7, NKX2-6 (Homo sapiens, UniProt A6NCS4 118-204, F151L).
T7 sequence: T3 sequence with F34L

Experiment [15] has as its target T8, PAX4 (Homo sapiens, UniProt O43316 9-242, R227W).
T8 sequence: T1 sequence with K192R, R219W

The target of experiment [16] is PRRX1 (Homo sapiens, UniProt P54821 80-166, F113S).
PRRX1 (Homo sapiens, UniProt P54821 80-166, F113S), sequence (P54821 80-166 F113S): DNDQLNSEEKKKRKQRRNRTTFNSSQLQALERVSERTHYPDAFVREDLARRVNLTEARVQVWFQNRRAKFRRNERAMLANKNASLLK
The target of experiment [17] is MSX2 (Homo sapiens, UniProt P35548 130-214, R199I).
MSX2 (Homo sapiens, UniProt P35548 130-214, R199I), sequence (P35548 130-214 R199I): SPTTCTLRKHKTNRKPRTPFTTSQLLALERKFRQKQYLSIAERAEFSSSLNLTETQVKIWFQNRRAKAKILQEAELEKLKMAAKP
Experiment [18] has as its target MSX2 (Homo sapiens, UniProt P35548 130-214).
In experiment [19] the target is MSX2 (Homo sapiens, UniProt P35548 130-214, F161Y).
MSX2 (Homo sapiens, UniProt P35548 130-214, F161Y), sequence (P35548 130-214 F161Y): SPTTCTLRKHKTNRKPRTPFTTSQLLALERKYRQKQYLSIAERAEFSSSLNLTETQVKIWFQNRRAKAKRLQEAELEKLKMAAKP
In experiment [20] the target is PRRX1 (Homo sapiens, UniProt P54821 80-166).
PRRX1 (Homo sapiens, UniProt P54821 80-166), sequence (P54821 80-166): as the sequence (P54821 80-166 F113S) above, with S34F counted along it
The target of experiment [21] is ALX1 (Homo sapiens, UniProt Q15699 118-204, L144V).
ALX1 (Homo sapiens, UniProt Q15699 118-204, L144V), sequence (Q15699 118-204 L144V): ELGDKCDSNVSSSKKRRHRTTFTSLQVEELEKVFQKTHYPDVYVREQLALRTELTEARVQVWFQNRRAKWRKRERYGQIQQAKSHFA
The target of experiment [22] is ALX3 (Homo sapiens, UniProt O95076 139-225, N203Q).
ALX3 (Homo sapiens, UniProt O95076 139-225, N203Q), sequence (O95076 139-225 N203Q): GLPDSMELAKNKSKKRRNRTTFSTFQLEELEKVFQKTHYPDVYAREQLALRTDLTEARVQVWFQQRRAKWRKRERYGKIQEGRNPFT
The target of experiment [23] is ALX1 (Homo sapiens, UniProt Q15699 118-204, L144R).
ALX1 (Homo sapiens, UniProt Q15699 118-204, L144R), sequence (Q15699 118-204 L144R): as the sequence (Q15699 118-204 L144V) above, with V27R counted along it
For experiment [24], the target named is ALX3 (Homo sapiens, UniProt O95076 139-225).
ALX3 (Homo sapiens, UniProt O95076 139-225), sequence (O95076 139-225): as the sequence (O95076 139-225 N203Q) above, with Q65N counted along it
Experiment [25] has as its target ALX3 (Homo sapiens, UniProt O95076 139-225, L168Q).
In experiment [26] the target is ALX3 (Homo sapiens, UniProt O95076 139-225, L168V).
ALX3 (Homo sapiens, UniProt O95076 139-225, L168V), sequence (O95076 139-225 L168V): as the sequence (O95076 139-225 N203Q) above, with L30V, Q65N counted along it
For experiment [27], the target named is ALX3 (Homo sapiens, UniProt O95076 139-225, N203S).
ALX3 (Homo sapiens, UniProt O95076 139-225, N203S), sequence (O95076 139-225 N203S): as the sequence (O95076 139-225 N203Q) above, with Q65S counted along it
Experiment [28] concerns the target NKX3-2 (Homo sapiens, UniProt P78367 192-278, P234S).
The target in experiment [29] is NKX3-2 (Homo sapiens, UniProt P78367 192-278).
NKX3-2 (Homo sapiens, UniProt P78367 192-278), sequence (P78367 192-278): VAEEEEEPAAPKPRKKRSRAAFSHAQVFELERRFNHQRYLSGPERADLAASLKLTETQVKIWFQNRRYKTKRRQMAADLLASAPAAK

HOXC10 (Homo sapiens, UniProt Q9NYD6 254-340), sequence (Q9NYD6 254-340): as the sequence (Q9NYD6 254-340 K271E) above, with E18K counted along it
VAX1 (Homo sapiens, UniProt Q5SQQ9 86-172), sequence (Q5SQQ9 86-172): as the sequence (Q5SQQ9 86-172 K157R) above, with R72K counted along it
VAX1 (Homo sapiens, UniProt Q5SQQ9 86-172, T142I), sequence (Q5SQQ9 86-172 T142I): as the sequence (Q5SQQ9 86-172 K157R) above, with T57I, R72K counted along it
MSX2 (Homo sapiens, UniProt P35548 130-214), sequence (P35548 130-214): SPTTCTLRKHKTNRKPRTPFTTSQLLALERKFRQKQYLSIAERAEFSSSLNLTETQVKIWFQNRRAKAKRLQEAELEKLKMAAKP
NKX3-2 (Homo sapiens, UniProt P78367 192-278, P234S), sequence (P78367 192-278 P234S): as the sequence (P78367 192-278) above, with P43S counted along it
ALX3 (Homo sapiens, UniProt O95076 139-225, L168Q), sequence (O95076 139-225 L168Q): as the sequence (O95076 139-225 N203Q) above, with L30Q, Q65N counted along it

In the case of TGATGGCA, the binding signal with HOXC10 [1] was 10.7 upbm affinity estimate (log intensity, higher = more binding, comparable within an allelic series); with VAX1 [2], 9.08 upbm affinity estimate (log intensity, higher = more binding, comparable within an allelic series); in the experiment with VAX1 [3], 8.72 upbm affinity estimate (log intensity, higher = more binding, comparable within an allelic series).

As to CGTCCGCC, the binding signal with HOXC10 [1] was 9.96 upbm affinity estimate (log intensity, higher = more binding, comparable within an allelic series); with HOXC10 [4], 10 upbm affinity estimate (log intensity, higher = more binding, comparable within an allelic series); in the experiment with VAX1 [2], 7.19 upbm affinity estimate (log intensity, higher = more binding, comparable within an allelic series); in the experiment with VAX1 [3], 7.31 upbm affinity estimate (log intensity, higher = more binding, comparable within an allelic series); with VAX1 [5] it was 7.05 upbm affinity estimate (log intensity, higher = more binding, comparable within an allelic series).

For the sequence CATTAACA, the binding signal with HOXC10 [1] was 11.8 upbm affinity estimate (log intensity, higher = more binding, comparable within an allelic series); with HOXC10 [4], 11.6 upbm affinity estimate (log intensity, higher = more binding, comparable within an allelic series); in the experiment with HOXA4, 11.5 upbm affinity estimate (log intensity, higher = more binding, comparable within an allelic series).

For the sequence TAAGTCGA, the binding signal with ALX4 [6] was 10 upbm affinity estimate (log intensity, higher = more binding, comparable within an allelic series).

On to CGAAGGCC, for which the binding signal in the experiment with ALX4 [6] is 8.29 upbm affinity estimate (log intensity, higher = more binding, comparable within an allelic series); with PAX4 [7] it was 9.2 upbm affinity estimate (log intensity, higher = more binding, comparable within an allelic series); in the experiment with PAX4 [8], 9.31 upbm affinity estimate (log intensity, higher = more binding, comparable within an allelic series); in the experiment with ALX4 [9], 8.19 upbm affinity estimate (log intensity, higher = more binding, comparable within an allelic series); with NKX2-6 [10], 9.35 upbm affinity estimate (log intensity, higher = more binding, comparable within an allelic series); with PAX4 [11] it was 9.3 upbm affinity estimate (log intensity, higher = more binding, comparable within an allelic series). The binding signal with PAX4 [12] is 9.19 upbm affinity estimate (log intensity, higher = more binding, comparable within an allelic series); with PAX4 [13], 9.09 upbm affinity estimate (log intensity, higher = more binding, comparable within an allelic series); with NKX2-6 [14], 9.28 upbm affinity estimate (log intensity, higher = more binding, comparable within an allelic series); in the experiment with PAX4 [15] it was 9.29 upbm affinity estimate (log intensity, higher = more binding, comparable within an allelic series).

On to AGGGCACC, for which the binding signal with ALX4 [6] was 7.93 upbm affinity estimate (log intensity, higher = more binding, comparable within an allelic series); with PRRX1 [16], 9.03 upbm affinity estimate (log intensity, higher = more binding, comparable within an allelic series); with ALX4 [9], 8.09 upbm affinity estimate (log intensity, higher = more binding, comparable within an allelic series); with MSX2 [17], 9.47 upbm affinity estimate (log intensity, higher = more binding, comparable within an allelic series); with MSX2 [18], 9.48 upbm affinity estimate (log intensity, higher = more binding, comparable within an allelic series); in the experiment with MSX2 [19], 9.58 upbm affinity estimate (log intensity, higher = more binding, comparable within an allelic series). Further, the binding signal with PRRX1 [20] is 9.28 upbm affinity estimate (log intensity, higher = more binding, comparable within an allelic series).

On to CATTACCG, for which the binding signal in the experiment with ALX4 [6] was 11.2 upbm affinity estimate (log intensity, higher = more binding, comparable within an allelic series).

For the sequence AAATTAAC, the binding signal with ALX4 [6] is 13.5 upbm affinity estimate (log intensity, higher = more binding, comparable within an allelic series); with PAX4 [7], 11.6 upbm affinity estimate (log intensity, higher = more binding, comparable within an allelic series); in the experiment with PAX4 [8] it was 12.2 upbm affinity estimate (log intensity, higher = more binding, comparable within an allelic series); with ALX4 [9], 12.7 upbm affinity estimate (log intensity, higher = more binding, comparable within an allelic series); with ALX1 [21], 11.4 upbm affinity estimate (log intensity, higher = more binding, comparable within an allelic series); with ALX3 [22], 8.36 upbm affinity estimate (log intensity, higher = more binding, comparable within an allelic series). In addition, the binding signal with PAX4 [11] is 11.9 upbm affinity estimate (log intensity, higher = more binding, comparable within an allelic series); with ALX1 [23] it was 11.1 upbm affinity estimate (log intensity, higher = more binding, comparable within an allelic series); with PAX4 [12], 10.5 upbm affinity estimate (log intensity, higher = more binding, comparable within an allelic series); with ALX3 [24] it was 12.2 upbm affinity estimate (log intensity, higher = more binding, comparable within an allelic series); with PAX4 [13] it was 10.9 upbm affinity estimate (log intensity, higher = more binding, comparable within an allelic series); with ALX3 [25], 10.3 upbm affinity estimate (log intensity, higher = more binding, comparable within an allelic series). Also, the binding signal with ALX3 [26] was 9.64 upbm affinity estimate (log intensity, higher = more binding, comparable within an allelic series); with PAX4 [15] it was 10.9 upbm affinity estimate (log intensity, higher = more binding, comparable within an allelic series); in the experiment with ALX3 [27] it was 8.57 upbm affinity estimate (log intensity, higher = more binding, comparable within an allelic series).

AAGTACCG: the binding signal with HOXC10 [1] was 11 upbm affinity estimate (log intensity, higher = more binding, comparable within an allelic series); in the experiment with NKX3-2 [28] it was 12.4 upbm affinity estimate (log intensity, higher = more binding, comparable within an allelic series); with NKX3-2 [29] it was 12.5 upbm affinity estimate (log intensity, higher = more binding, comparable within an allelic series).

With CATTCTAA, the binding signal with ALX4 [6] is 9.79 upbm affinity estimate (log intensity, higher = more binding, comparable within an allelic series).

Consider CGGCCCCG, for which the binding signal with HOXC10 [1] is 10.2 upbm affinity estimate (log intensity, higher = more binding, comparable within an allelic series); with HOXC10 [4] it was 10.1 upbm affinity estimate (log intensity, higher = more binding, comparable within an allelic series).

Consider CAACATTA, for which, in the experiment with ALX4 [6], the binding signal is 10.5 upbm affinity estimate (log intensity, higher = more binding, comparable within an allelic series).

Consider AGGCTTCG, for which the binding signal in the experiment with HOXC10 [1] is 9.94 upbm affinity estimate (log intensity, higher = more binding, comparable within an allelic series); with HOXC10 [4], 10 upbm affinity estimate (log intensity, higher = more binding, comparable within an allelic series).
